According to PubChem BioAssay AID504727 (Broad Institute, 2011):
Unmarked numbers belong to inactive results. Activity calls are given as the source filed them.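 Rule for the calls: active = fitted half-maximal concentration AC50 at or below ten times the highest valid tested dose, with signal falling as DNA is displaced (actives reach about 34 µM in these data); inconclusive = flat fit at moderate signal loss, or poor fit quality; inactive = the rest, including signal rising instead of falling.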

assay: DNA intercalators displacing acridine orange, dose response, artefact control for KSHV LANA DNA-binding inhibitor project, biochemical, fluorescence polarization, cherry-picked samples, set 2 (AID 504727); conditions: AC50: Acridine orange-DNA displacement; series mostly up to 35 µM; activity change, negative = DNA displacement: at the top concentration;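 for activity change, negative = DNA displacement: 0% = median of neutral control wells and -100% = mitoxantrone positive control wells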

Compound	activity change, negative = DNA displacement [%]	AC50
CC(C)N(Cc1ccccc1)C(=O)Cn1c(=O)cnc2ccccc21	5.73	–
Cc1cc(C)n2nc(C(=O)OC(C)C(=O)c3cc(C)c(C)cc3C)nc2n1 (stereo not drawn)	3.62	–
CCCc1cc(C(=O)Nc2ccc(C(=O)c3ccc(C)cc3)cc2)n(C)n1	5.64	–
O=C(O)c1[nH]c2ccccc2c1C(c1cc(Cl)cc([N+](=O)[O-])c1O)c1c(C(=O)O)[nH]c2ccccc12	5.18	–
O=C1CN=C(Nc2ccccc2Cl)N1Cc1ccc2c(c1)OCO2	1.88	–
CCn1nc(-c2ccccc2)c2nc3ccccc3nc21	–	24.2 µM (active)
Cc1ccccc1C1=C/C(=C(\SS/C(C(=O)c2ccc(OCC(=O)O)c(Cl)c2Cl)=C2\C=C(c3ccccc3C)SS2)C(=O)c2ccc(OCC(=O)O)c(Cl)c2Cl)SS1	7.96	–
Cc1ccc(-c2nnn(CC(=O)NC3CCN(Cc4ccccc4)CC3)n2)cc1	4.81	–
COc1ccc(NS(=O)(=O)c2ccc3c(c2)[C@H]2C=CC[C@H]2[C@@H](c2ccc(C(=O)O)cc2)N3)cc1	5.91	–
CC(=O)Nc1ccc(S(=O)(=O)Nc2ccccc2N2CCOCC2)cc1	4.06	–
O=C(CCNc1ccc(Cc2ccncc2)cc1)c1cccc([N+](=O)[O-])c1	-1.92	–
O=C(OCc1ccccc1)N1C=CC2CC1c1c(Cl)cccc12 (stereo not drawn)	2.87	–
CC(=O)N/C(=N\OCc1ccc(Br)cc1)c1nonc1NC(C)=O	3.71	–
COC(=O)\C(C(C)=O)=C(/C=C/C=C/C=C/N(C)C)N(C)C	56.7	–
CC(C)(C)OC(=O)C[C@@H]1C/C=C\C[C@H](CC(=O)N(CCO)Cc2ccccc2)C(=O)N[C@@H](c2ccccc2)COC1=O	-2.7	–
CCN(CC)CCCNc1ccc2ncn3c4ccc(O)cc4c(=O)c1c23	–	6.91 µM (active)
COC(=O)c1sc(C(F)(F)F)c(-c2ccccc2)c1S(=O)(=O)N1CCOCC1	2.04	–
CCN(CC(=O)Nc1ccc(OC)cc1)C(=O)c1cc([N+](=O)[O-])ccc1N1CCOCC1	-1.23	–
O=C1c2cccc3c(O)ccc(c23)C(=O)N1Cc1ccco1	–	1.19 µM (active)
CCN1/C(=C2/SC(=S)N(NC(C)=O)C2=O)Sc2ccc(OC)cc21	–	18.8 µM (active)
CNC(=S)Nc1cccc(C(=O)OC)c1	-2.26	–
CCc1ccc(C2CC(c3cccc(Cl)c3)n3nc(N)nc3N2)cc1 (stereo not drawn)	8.02	–
CCC(C)[C@H](NC(=O)[C@@H]1Cc2ccccc2CN1)C(=O)Nc1ccc2c(c1)OCO2 (stereo partly drawn)	1.3	–
